According to the supplement of paper PMC13380429:
Counter-ions that a name gives are not always drawn.

How the values were obtained:
[1] = tested on: Vero E6 infected with SARS-CoV-2; experiment: morphology score (similarity to uninfected cells); higher = more like uninfected cells; details: 24 h
[2] = tested on: Vero E6 infected with SARS-CoV-2; experiment: SARS-CoV-2 infection rate relative to infected DMSO; higher = more infection, active = 60 or less; details: 24 h

CC1OC2(CS1)CN1CCC2CC1 (centres undefined) [cevimeline] (10 µM)
morphology score [1]: 0.0787 | SARS-CoV-2 infection rate [2]: 98% (inactive)

CC(C(=O)O)c1ccc(N2Cc3ccccc3C2=O)cc1 (centres undefined) [indoprofen] (10 µM)
morphology score [1]: -0.106 | SARS-CoV-2 infection rate [2]: 110% (inactive)

O[C@@H]1CO[C@H]2[C@@H]1OC[C@@H]2O [isosorbide] (10 µM)
morphology score [1]: 0.0141 | SARS-CoV-2 infection rate [2]: 112% (inactive)

CC(=O)N(c1onc(C)c1C)S(=O)(=O)c1ccc(N)cc1 [sulfisoxazole-acetyl] (10 µM)
morphology score [1]: 0.179 | SARS-CoV-2 infection rate [2]: 91% (inactive)

COc1cc(/C=C(\C#N)C(N)=O)cc(CSc2nc3ccccc3s2)c1O [tyrphostin-AG-825] (10 µM)
morphology score [1]: -0.108 | SARS-CoV-2 infection rate [2]: 108% (inactive)

Cc1cc(NC(=O)Nc2ccc(N(C)C)cc2)c2cc(F)cc(F)c2n1 (10 µM)
morphology score [1]: 0.204 | SARS-CoV-2 infection rate [2]: 99% (inactive)

C[C@@H]1O[C@@H](O[C@H]2[C@H](Oc3cc(O)c4c(c3)O[C@H](c3ccc(O)cc3)CC4=O)O[C@H](CO)[C@@H](O)[C@@H]2O)[C@H](O)[C@H](O)[C@H]1O [Naringin (Naringoside)] (10 µM)
morphology score [1]: 0.254 | SARS-CoV-2 infection rate [2]: 106% (inactive)

Cc1ccccc1C(=O)Nc1ccc(C(=O)N2CCCC(O)c3cc(Cl)ccc32)c(C)c1 (centres undefined) [tolvaptan] (10 µM)
morphology score [1]: 0.0857 | SARS-CoV-2 infection rate [2]: 120% (inactive)

CN(C)CCCN1c2ccccc2Sc2ccccc21 [promazine] (10 µM)
morphology score [1]: 0.41 | SARS-CoV-2 infection rate [2]: 91.5% (inactive)

CS(=O)(=O)c1ccc(C2=C(c3ccccc3)C(=O)OC2)cc1 [rofecoxib] (10 µM)
morphology score [1]: 0.0705 | SARS-CoV-2 infection rate [2]: 96.5% (inactive)

CC(C)c1ccc2c(c1)CC[C@H]1[C@](C)(CN)CCC[C@]21C [lylamine] (0.833333 µM)
morphology score [1]: -0.00872 | SARS-CoV-2 infection rate [2]: 106% (inactive)

NS(=O)(=O)c1ccc(NC(=O)Nc2ccc(F)cc2)cc1 (10 µM)
morphology score [1]: 0.0694 | SARS-CoV-2 infection rate [2]: 108% (inactive)

CCCCCCOc1nsnc1C1=CCCN(C)C1 [xanomeline] (10 µM)
morphology score [1]: 0.44 | SARS-CoV-2 infection rate [2]: 71.5% (inactive)

CNC(=O)[C@H]1O[C@@H](n2cnc3c(NCc4cccc(I)c4)nc(Cl)nc32)[C@H](O)[C@@H]1O (10 µM)
morphology score [1]: -0.0292 | SARS-CoV-2 infection rate [2]: 107% (inactive)

O=c1[nH]nc2c3c(cccc13)N=C(CN1Cc3ccccc3C1)N2 (10 µM)
morphology score [1]: 0.219 | SARS-CoV-2 infection rate [2]: 91% (inactive)

CCOc1cn(-c2ccc(F)cc2C)nc1C(=O)Nc1ccc(Oc2ccnc3cc(OC)c(OC)cc23)c(F)c1 (10 µM)
morphology score [1]: 0.685 | SARS-CoV-2 infection rate [2]: 110% (inactive)

CC(=O)O[C@H]1C[C@H](O[C@H]2[C@@H](O)C[C@H](O[C@H]3[C@@H](O)C[C@H](O[C@H]4CC[C@@]5(C)[C@H](CC[C@@H]6[C@@H]5C[C@@H](O)[C@]5(C)[C@@H](C7=CC(=O)OC7)CC[C@]65O)C4)O[C@@H]3C)O[C@@H]2C)O[C@H](C)[C@H]1O[C@@H]1O[C@H](CO)[C@@H](O)[C@H](O)[C@H]1O [lanatoside-C] (0.833333 µM)
morphology score [1]: -0.0895 | SARS-CoV-2 infection rate [2]: 102% (inactive)

C[C@@H](O[C@H]1OCCN(Cc2nn[nH]c2CN(C)C)[C@H]1c1ccc(F)cc1)c1cc(C(F)(F)F)cc(C(F)(F)F)c1 (10 µM)
morphology score [1]: 0.43 | SARS-CoV-2 infection rate [2]: 58% (active)

CN(C)CC/C=C1/c2ccccc2COc2ccc(CC(=O)O)cc21 [Olopatadine hydrochloride (Opatanol)] (10 µM)
morphology score [1]: 0.105 | SARS-CoV-2 infection rate [2]: 111% (inactive)

O=C(O)CC/C=C\C[C@@H]1CO[C@H](c2ccccc2Cl)O[C@@H]1c1ccccc1O (racemic) (10 µM)
morphology score [1]: -0.000999 | SARS-CoV-2 infection rate [2]: 106% (inactive)

COc1ccc(-c2ccc3c(N4CCOCC4)nc(N4C[C@@H](C)O[C@@H](C)C4)nc3n2)cc1CO (0.833333 µM)
morphology score [1]: 0.12 | SARS-CoV-2 infection rate [2]: 110% (inactive)

O=C(c1cc(S(=O)(=O)Nc2ccccc2F)c(F)cc1Cl)N1CCN2CCC[C@@H]2C1 (10 µM)
morphology score [1]: 0.0625 | SARS-CoV-2 infection rate [2]: 104% (inactive)

CNS(=O)(=O)Cc1ccc2[nH]cc(CCN(C)C)c2c1 [sumatriptan] (10 µM)
morphology score [1]: 0.205 | SARS-CoV-2 infection rate [2]: 98% (inactive)

Cc1nc2n(c(=O)c1CCN1CCC(c3noc4cc(F)ccc34)CC1)CCCC2O (centres undefined) [paliperidone] (10 µM)
morphology score [1]: 0.08 | SARS-CoV-2 infection rate [2]: 108% (inactive)

C#C[C@]1(OC(=O)CCCCCC)CC[C@H]2[C@@H]3CCC4=CC(=O)CC[C@@H]4[C@H]3CC[C@@]21C [norethisterone-enanthate] (10 µM)
morphology score [1]: 0.146 | SARS-CoV-2 infection rate [2]: 96.5% (inactive)

CCN(CC)CCCCNc1ncc2cc(-c3cc(OC)cc(OC)c3)c(NC(=O)NC(C)(C)C)nc2n1 (0.833333 µM)
morphology score [1]: 0.13 | SARS-CoV-2 infection rate [2]: 107% (inactive)

CONC(=N)c1ccc(-c2ccc(-c3ccc(C(=N)NOC)cc3)o2)cc1 [pafuramidine] (10 µM)
morphology score [1]: 0.0672 | SARS-CoV-2 infection rate [2]: 106% (inactive)

CC(C)(C)NCC(O)c1ccc(O)c(CO)c1 (centres undefined) [albuterol] (10 µM)
morphology score [1]: 0.108 | SARS-CoV-2 infection rate [2]: 100% (inactive)

N#CCC1(n2cc(-c3ncnc4[nH]ccc34)cn2)CN(C2CCN(C(=O)c3ccnc(C(F)(F)F)c3F)CC2)C1 [itacitinib] (10 µM)
morphology score [1]: 0.22 | SARS-CoV-2 infection rate [2]: 97.5% (inactive)

Cc1c(C(=O)NC2CCCCC2)sc2nc3ccc(N)cc3n12 (10 µM)
morphology score [1]: 0.0842 | SARS-CoV-2 infection rate [2]: 105% (inactive)

COc1cc(-n2cnc3cc(-c4ccc(Cl)cc4)sc3c2=O)ccc1OCCN1CCCC1 (10 µM)
morphology score [1]: 0.52 | SARS-CoV-2 infection rate [2]: 53% (active)

CC(=O)N(C)c1cccc(-c2ccnc3c(C(=O)c4cccs4)cnn23)c1 [indiplon] (10 µM)
morphology score [1]: -0.213 | SARS-CoV-2 infection rate [2]: 116% (inactive)

CCN(CC)CCOc1ccc(C(O)(Cc2ccc(Cl)cc2)c2ccc(C)cc2)cc1 (centres undefined) [Triparanol] (0.833333 µM)
morphology score [1]: 0.0848 | SARS-CoV-2 infection rate [2]: 77.5% (inactive)

Oc1ccc2ccccc2c1 [beta-naphthol] (10 µM)
morphology score [1]: -0.0489 | SARS-CoV-2 infection rate [2]: 111% (inactive)

Cc1ccc(CNc2ncnc3ccc(-c4ccc(CO)o4)cc23)o1 (10 µM)
morphology score [1]: 0.497 | SARS-CoV-2 infection rate [2]: 106% (inactive)

CS(=O)(=O)c1ccc(-c2nnc(/C=C/c3nnc(-c4ccc(C#N)cc4)o3)n2-c2ccccc2Cl)nc1 (10 µM)
morphology score [1]: 0.0833 | SARS-CoV-2 infection rate [2]: 99% (inactive)

O=C(O)C[C@H]1CC[C@H](c2ccc(NC(=O)c3nnc(Nc4ccc(F)c(F)c4)o3)cc2)CC1 (10 µM)
morphology score [1]: 0.115 | SARS-CoV-2 infection rate [2]: 91% (inactive)

Oc1cc(Cl)ccc1Oc1ccc(Cl)cc1Cl [triclosan] (10 µM)
morphology score [1]: 0.237 | SARS-CoV-2 infection rate [2]: 95% (inactive)

NC(=O)CN1CCCC1=O [piracetam] (10 µM)
morphology score [1]: -0.0282 | SARS-CoV-2 infection rate [2]: 96.5% (inactive)

C[C@]1(O)C[C@@H](c2nc(-c3ccc4ccc(-c5ccccc5)nc4c3)c3c(N)nccn32)C1 [linsitinib] (10 µM)
morphology score [1]: 0.275 | SARS-CoV-2 infection rate [2]: 88.5% (inactive)

CCc1cc2c(c(CC)n1)CCC(=O)N2Cc1ccc(-c2ccccc2-c2nnn[nH]2)cc1 (10 µM)
morphology score [1]: 0.264 | SARS-CoV-2 infection rate [2]: 98.5% (inactive)

CN1C(=O)C(Cc2c[nH]c3ccccc23)NC1=S (centres undefined) [necrostatin-1] (10 µM)
morphology score [1]: 0.186 | SARS-CoV-2 infection rate [2]: 93.5% (inactive)

CC(=O)CC(=O)O [lithium-acetoacetate] (10 µM)
morphology score [1]: 0.0997 | SARS-CoV-2 infection rate [2]: 102% (inactive)

COc1cc2c(cc1OC)CC(=O)N(CCCN(C)C[C@H]1Cc3cc(OC)c(OC)cc31)CC2 [ivabradine] (10 µM)
morphology score [1]: 0.15 | SARS-CoV-2 infection rate [2]: 112% (inactive)

Cc1cc(O)ccc1Cl [chlorocresol] (10 µM)
morphology score [1]: 0.0498 | SARS-CoV-2 infection rate [2]: 95.5% (inactive)

Clc1cccc(Cl)c1CSc1nnc(-c2cnccn2)s1 [yoda-1] (10 µM)
morphology score [1]: 0.286 | SARS-CoV-2 infection rate [2]: 89% (inactive)

O=C(Nc1c[nH]nc1-c1nc2ccc(CN3CCOCC3)cc2[nH]1)NC1CC1 (0.833333 µM)
morphology score [1]: 0.0293 | SARS-CoV-2 infection rate [2]: 118% (inactive)
